From PubChem BioAssay
Only some compounds are listed: those with a hit (about 9% of all), similar ones and a draw of the others.
12-LOX inh: blocks human arachidonate 12S-lipoxygenase | 580,000 tested, 1.1% active | P18054 | Potency, µM (titrated, usually from 108 µM), inactives show top-dose activity change, negative = inhibition, actives largely listed as inhibitors | purified 12hLO, xylenol orange hydroperoxide absorbance; further: on the % scale 0 is the no-effect control and ±100 the full control effect
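Purified human 12hLO at 150 nM in 25 mM Hepes, 0.01% Triton X-100, pH 7.0, preincubated 15 min at room temperature with compound. Reaction started with 40 uM arachidonic acid, 30 min at room temperature. Hydroperoxide measured by Fe-xylenol orange, 573/405 nm absorbance ratio.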
PLK1 PBD inh: inhibitors of human PLK1 polo-box domain binding. P53350. Plk1 PBD binding of FITC phosphopeptide, fluorescence polarization. Potency, µM, inactives show max response, negative = inhibition, usual class: inhibitors. 360,000 tested, 2.8% active. AID 720504; further: series mostly up to about 57 µM; on the % scale 0 is the no-effect control and ±100 the full control effect; nearly all actives have a fitted effect of over 65% in size
BAZ2B inh: BAZ2B (human) inhibition; AlphaScreen BAZ2B-H3K14Ac peptide displacement; Potency, µM (titrated, usually from 114 µM), for the others: at the highest dose activity change, negative = inhibition, actives largely listed as inhibitors; 360,000 tested, 4.4% active; further: on the % scale 0 is the no-effect control and ±100 the full control effect; nearly all actives have a fitted effect of over 60% in size
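Protein-peptide AlphaScreen: BAZ2B 50 nM, b-H3K14Ac 50 nM, 1x PBS pH 7.4 + 0.01% Tween-20. Preincubation 30 min RT; cpd 30 min RT (top 110 uM); beads 20 min RT, light-protected.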
G9a inh: blocks human histone lysine methyltransferase G9a; Q96KQ7; G9a H3K9 monomethylation, AlphaScreen, 2 h; Potency, µM (highest dose often 102 µM), for inactives: at the highest dose activity, negative = inhibition, actives largely listed as inhibitors; 350,000 tested, 8.8% active; further: on the % scale 0 is the no-effect control and ±100 the full control effect; nearly all actives have a fitted effect of over 75% in size
Target sequence (Q96KQ7 913-1193 limits assumed): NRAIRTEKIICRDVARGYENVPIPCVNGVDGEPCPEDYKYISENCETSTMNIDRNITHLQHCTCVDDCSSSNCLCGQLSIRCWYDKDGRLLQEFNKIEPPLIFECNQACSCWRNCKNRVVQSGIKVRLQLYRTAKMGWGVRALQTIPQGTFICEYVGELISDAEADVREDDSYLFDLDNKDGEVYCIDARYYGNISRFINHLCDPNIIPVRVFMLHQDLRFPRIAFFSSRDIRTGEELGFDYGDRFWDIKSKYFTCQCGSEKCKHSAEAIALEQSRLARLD
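G9a (20 nM) preincubated 15 min RT with compounds, then 500 nM biotinylated H3K9 peptide and 20 uM SAM added; 2 h RT reaction. Monomethyl-H3K9 product detected by AlphaScreen with anti-H3K9me1 antibody, streptavidin donor and anti-rabbit IgG acceptor beads.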
HP1b chromo inh: HP1-beta chromodomain-methylated histone interaction inhibition; P83916; AlphaScreen HP1-beta / biotin-H3K9me3 peptide binding; Potency, µM (highest dose often 114 µM), for inactives: at the highest dose activity change, negative = inhibition, hits mostly inhibitors; 390,000 tested, 0.56% active; further: nearly all actives have a fitted effect of over 70% in size
Target sequence (P83916 whole entry, looked up): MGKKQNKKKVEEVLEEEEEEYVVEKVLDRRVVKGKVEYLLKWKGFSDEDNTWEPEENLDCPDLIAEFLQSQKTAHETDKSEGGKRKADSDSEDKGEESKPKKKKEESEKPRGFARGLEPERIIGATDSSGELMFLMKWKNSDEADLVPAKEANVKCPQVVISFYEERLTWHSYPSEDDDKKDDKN
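HP1-beta protein (50 nM final) preincubated 30 min at room temperature with biotinylated H3(1-18)K9me3 peptide (50 nM) in PBS pH 7.4, 0.01% Tween-20, then compound added for 30 min. AlphaScreen streptavidin donor/nickel chelate acceptor beads (10 ug/mL final), 30 min dark, luminescence read.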
JMJD2A Tudor: blocks the human JMJD2A Tudor domain; Potency, µM (highest dose often 114 µM), for inactives: at the highest dose activity change, negative = inhibition, usual class: inhibitors; AID 504339; 390,000 tested, 4.4% active; AlphaScreen JMJD2A-Tudor / H3K4me3 peptide binding; further: on the % scale 0 is the no-effect control and ±100 the full control effect; nearly all actives have a fitted effect of over 50% in size
An asterisk follows results filed as active; ? = inconclusive; . = no result given; [ ] = dose if it differs, or a comment. The call rests on the fitted dose curve; in most records, active means well fitted curve in the direction sought with a large enough effect; inconclusive means small, poorly fitted or top-dose-only effect, or another doubt; inactive means no such curve, though single readings can be large; an effect the other way counts as inactive or inconclusive. Potency means the concentration at half of the fitted maximal effect.

SMILES	12-LOX inh	PLK1 PBD inh	BAZ2B inh	G9a inh	HP1b chromo inh	JMJD2A Tudor
COc1ccc(-n2c(Cc3cccn3C)nnc2SCC(=O)Nc2cccc(F)c2)cc1	438.4%	-6.3%	?	?	8.3%	?
CCOc1ccc(Nc2cc(C)c3ccccc3n2)cc1	?	-7.3%	-31.4%	?	5.7%	?
CCOC(=O)c1sc(NC(=O)C(CC)Sc2nc3ccccc3[nH]2)nc1C (stereo not drawn)	412.6%	3.0%	.	.	37.7%	-6.1%
COCCN1C(=O)c2oc3ccccc3c(=O)c2C1c1ccc(OC)c(OC)c1 (stereo not drawn)	331.6%	-3.7%	-4.3%	-4.4%	?	56.2µM*
N#C/C(=C\N1CCN(Cc2ccc3c(c2)OCO3)CC1)c1nc2ccccc2s1	-9.2%	34.6%	-5.1%	39.8µM*	-9.1%	?
Cc1ccc(S(=O)(=O)CCC(=O)Nc2ccc(S(=O)(=O)N(C)C)cc2)cc1	.	.	-3.5%	?	.	.
CC(C)(C)c1ccc(O)c(O)c1	35.5µM*	-8.5%	-7.6%	9.1%[0.501 µM]	?	12.6µM*
Cc1[nH]c2ccccc2c1C(c1ccc(O)cc1)c1c(C)[nH]c2ccccc12	14.1µM*	.	.	.	.	.
CCN(CC)c1ccc(/C=N/NC(=O)c2cc3ccccc3[nH]2)cc1	10.2%	4.8%	?	.	1.9%	-19.9%
CN1CCN(S(=O)(=O)c2cccc(C(=O)Nc3cc(C(F)(F)F)ccc3N3CCCCC3)c2)CC1	-7.9%	4.1%	-11.0%	44.7µM*	11.9%	-31.1%
Cc1ccc(-c2cc(C(=O)N3CCN(c4ccc(F)cc4)CC3)c3ccccc3n2)o1	14.1µM*	-27.4%	39.8µM*	44.7µM*	-16.8%	56.2µM*
O=C(NCCCN1CCOCC1)c1ccc2c(c1)N(Cc1c(F)cccc1Cl)C(=O)c1ccccc1S2	?	-5.0%	?	35.5µM*	7.1%[57 µM]	?
CCCC(=O)OCC(=O)NCc1ccc(OC)cc1	-12.8%	.	.	.	.	.
Cc1[nH]c(=O)[nH]c(=O)c1Sc1ccccc1[N+](=O)[O-]	-1.0%	21.2µM*	-5.6%	56.2µM*	32.3%	-11.6%
CCOc1ccc(NC(=O)CC2SC(=O)N(c3ccccc3)C2=O)cc1 (stereo not drawn)	-13.0%	9.47µM*	?	.	-4.3%	-28.8%
O=C(CN1CCN(c2ncccn2)CC1)NCCC1=CCCCC1	?	2.4%	50.1µM*	?	?	3.16µM*
O=C(C=C1CCN(c2ncc(C(F)(F)F)cc2Cl)CC1)NNC(=O)Nc1ccc(Cl)cc1	0.0%	-6.4%	3.7%	-3.7%	20.7%	-2.7%
COc1ccc(OC)c(-n2c(-c3cccc(S(=O)(=O)N(C)C)c3)n[nH]c2=S)c1	-1.8%	-26.5%	.	2.51µM*	-19.1%	?
O=C1C2C3C=CC(CC3)C2C(=O)N1c1nccs1 (stereo not drawn)	-5.4%	-6.3%	44.7µM*	-18.5%[59 µM]	-40.5%	50.1µM*
COc1ccccc1NC(=O)CN1CCN(c2ccc(F)cc2)CC1	-0.7%	23.8µM*	.	.	3.4%	?
COc1ccc(Cl)cc1NC(=O)CSc1nc2c(c(=O)n1Cc1ccccc1)SCC2	4.6%	.	.	.	.	.
COc1cc(CNc2nc3ccccc3n2C)cc(OC)c1OC	9.2%	-7.7%	4.4%	17.7%[59 µM]	10.1%	-9.2%
COc1ccc(N2CCN(CCCNC(=O)c3ccc4nc(CCc5ccccc5)oc4c3)CC2)cc1	-28.8%	.	31.6µM*	?	-15.5%[57 µM]	22.4µM*
CCn1ccnc1CN(C)Cc1cn(-c2ccc(C)cc2)nc1-c1cccc(C)c1	-4.1%	10.2%	39.8µM*	31.6µM*	?	?
COCCN(C(=O)CSc1nnc(-c2ccncc2)n1C)c1c(N)n(CC(C)C)c(=O)[nH]c1=O	-7.2%	-3.4%	.	.	40.9%	-9.3%
SMILES	12-LOX inh	PLK1 PBD inh	BAZ2B inh	G9a inh	HP1b chromo inh	JMJD2A Tudor
O=C(CSc1oc(-c2ccccc2)nc1S(=O)(=O)c1ccc(Cl)cc1)c1ccccc1	7.94µM*	.	-6.2%	11.2µM*	2.9%	?
Cc1ccc(/C=N/Nc2ccc(Cl)nn2)cc1	-1.1%	-11.9%	0.3%	8.8%[12.7 µM]	8.6%[57 µM]	-7.2%
Cn1c(SCC(=O)Nc2ccc(N3CCOCC3)cc2)nnc1C1CC1	-3.6%	2.3%	-5.5%	?	37.9%	1.4%
CCN(CC)c1ccc(NC(=O)C2CCCC2)cc1	-7.5%	-1.8%	?	44.7µM*	-19.1%	?
Cc1ccccc1-c1nnc(SCC(=O)N(CC(C)C)c2c(N)n(CC(C)C)c(=O)[nH]c2=O)n1C	0.0%	-0.9%	-6.8%	50.1µM*	24.1%	15.2%
Cc1noc(-c2ccccc2OCC(=O)Nc2ccccc2[N+](=O)[O-])n1	-19.5%	.	-24.0%	?	34.1%	-24.8%
O=C(CC1CCCC1)N1CCCC(c2noc(COc3ccccc3)n2)C1 (stereo not drawn)	53.9%	.	.	.	.	.
Cc1ccc(S(=O)(=O)c2nc(-c3ccccc3Cl)oc2NCCCN2CCOCC2)cc1	?	-15.8%	-10.6%	.	-31.7%	?
Cc1cc(C)cc(C(=O)N/N=C/c2ccoc2)c1	-0.3%	-8.2%	-1.2%	44.8%	21.4%	-13.4%
O=[N+]([O-])c1ccc(N/N=C2\CC3CC=CC23)c([N+](=O)[O-])c1 (stereo not drawn)	-12.4%	-13.6%	3.16µM*	14.1µM*	14.1µM*	14.1µM*
Cc1ccc(-c2nnc(CCC(=O)N3CCc4sccc4C3)o2)cc1	26.7%	.	.	.	.	.
Cc1ccccc1-c1cc(C(=O)N2CCOCC2)c2ccccc2n1	1.7%	.	.	.	.	.
CCCOc1ccc(C(=O)Nc2ccccc2[N+](=O)[O-])cc1	?	?	.	.	?	56.2µM*
COc1cccc(/C=N/NC(=O)c2ccc(=O)n(C)c2)c1O	2.7%	-7.9%	?	16.0%[59 µM]	16.8%	56.2µM*
COc1ccc(-c2csc(NC(=O)c3ccccc3NS(=O)(=O)c3ccc(C)cc3)n2)cc1	?	?	35.5µM*	?	?	?
CC(CCc1ccccc1)NC(=O)CN(C)Cc1ccc(F)cc1 (stereo not drawn)	4.8%	-5.8%	6.3%	20.1%	-9.3%	-14.0%
Cc1cc(NC(=O)COC(=O)CC2CCCC2)c([N+](=O)[O-])cc1C	0.5%	-15.8%	-2.1%	61.0%	-12.1%	?
Cc1ccc(NC(=S)/C(=C(\[O-])c2ccc(Cl)s2)[n+]2cccc(CO)c2)cc1C	-28.6%	-10.9%	12.4%	44.7µM*	?	50.1µM*
Cc1ccc(/C=N/N2CCN(Cc3ccccc3)CC2)cc1	-2.2%	2.5%	?	?	-15.9%	79.4µM*
COCc1cc(=O)n2[nH]c(-c3ccsc3-n3c(C)ccc3C)cc2n1	?	?	?	-34.0%[59 µM]	11.7%	-10.7%[11.4 µM]
CC1(c2ccc(Cl)c(Cl)c2)NC(=S)N2C1NC(=S)N2c1ccccc1 (stereo not drawn)	-28.7%[57.4 µM]	-17.3%	-36.3%	0.9%[59 µM]	-16.9%	?
CC1CCCCN1C(=O)c1cccc(NC(=O)c2ccccc2)c1 (stereo not drawn)	-1.1%	-11.5%	21.6%	6.1%	32.7%[57 µM]	-1.1%
COc1ccccc1N1CCN(/N=C/c2cccc(O)c2)CC1	-0.6%	3.3%	70.8µM*	-34.8%	6.0%	-32.8%
COc1ccc(CCN2C(=O)CC(C(N)=O)SC2=Nc2ccccc2)cc1 (stereo not drawn)	0.0%	-0.2%	?	?	12.7%	79.4µM*
